A short description of test [1]: qHTS assay to identify small molecule antagonists of the glucocorticoid receptor (GR) signaling pathway - cell viability counter screen (AID 720693). Also: nearly all actives have a fitted effect of over 55% in size.
A short description of test [2]: qHTS assay for identifying genotoxic compounds that show differential cytotoxicity against isogenic chicken DT40 cell lines with known DNA damage response pathways - wild type cell line (AID 743012). Also: nearly all actives have a fitted effect of over 60% in size. Also: potency is read from the fitted curve at half-maximal effect. A digest of the protocol:
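Viability by ATP luminescence (CellTiter-Glo, 30 min RT) after 40 h compound treatment at 37 C/5% CO2, using 300 parental DNA repair-proficient DT40 cells per well.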

Test [3] in a line: qHTS assay for identifying genotoxic compounds that show differential cytotoxicity against isogenic chicken DT40 cell lines with known DNA damage response pathways - Rev3 mutant cell line (AID 743014). Also: nearly all actives have a fitted effect of over 55% in size. Also: potency is read from the fitted curve at half-maximal effect. A general note: Quantitative high-throughput screening tests each substance at several concentrations.
Test [4] can be described thus: qHTS assay to identify small molecule antagonists of the androgen receptor (AR) signaling pathway - cell viability counter screen (AID 743033; also: nearly all actives have a fitted effect of over 45% in size).
Test [5] is described as follows: qHTS assay to identify small molecule antagonists of the androgen receptor (AR) signaling pathway using the MDA cell line - cell viability counter screen (AID 743041; also: nearly all actives have a fitted effect of over 45% in size). A digest of the protocol: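 qHTS viability read-out; MDA-kb2 AR-luc; R1881-stimulated; 16 h exposure at 37C, 0% CO2; CellTiter-Fluor, 30 min; fluorescence intensity.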
The nature of test [6]: qHTS assay to identify small molecule antagonists of the thyroid receptor (TR) signaling pathway - cell viability counter screen (AID 743064). Also: nearly all actives have a fitted effect of over 50% in size. Also: potency is read from the fitted curve at half-maximal effect. A digest of the protocol:
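Fluorescence from CellTiter-Fluor, added after 23.5 h exposure at 37 °C, reported viability of GH3.TRE-Luc cells co-treated with compound and 1 nM T3. Measured in the same wells as the luciferase TR readout.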

Test [7] can be described thus: qHTS assay to identify small molecule antagonists of the thyroid receptor (TR) signaling pathway (AID 743065). Also: nearly all actives have a fitted effect of over 55% in size. Also: potency is read from the fitted curve at half-maximal effect. A digest of the protocol:
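GH3.TRE-Luc rat pituitary cells carrying two TR response elements driving luciferase were plated for 4 h, given compound plus 1 nM T3 (final), and incubated 23.5 h at 37 C. ONE-Glo luminescence measured reporter inhibition; CellTiter-Fluor fluorescence tracked cytotoxicity.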

In test [8] the test system is thyroid hormone receptor (rat, GH3 cells). Nature of the test: qHTS assay to identify small molecule agonists of the thyroid receptor (TR) signaling pathway (AID 743066; calls by dose curve).
The target in test [9] is Estrogen receptor (Homo sapiens) (UniProt P03372). Nature of the test: qHTS assay to identify small molecule antagonists of the estrogen receptor alpha (ER-alpha) signaling pathway (AID 743069; active = well fitted curve in the direction sought with a large enough effect in the signal ratio in the repeat runs, not every such curve was filed as active; inconclusive = weak or mixed curves, or effect the other way; inactive = no such curve, though single readings can be large or run the other way; the % refers to the signal ratio; also: potency is read from the fitted curve at half-maximal effect). A digest of the protocol:
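Screening used a UAS-driven beta-lactamase reporter integrated into HEK293 cells expressing ER-alpha, stimulated with 17beta-estradiol alongside test compounds over 18 hr at 37C; signal came from LiveBLAzer B/G FRET fluorescence.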

Test [10] can be described thus: qHTS assay to identify small molecule antagonists of the estrogen receptor alpha (ER-alpha) signaling pathway - cell viability counter screen (AID 743074; calls by dose curve; also: nearly all actives have a fitted effect of over 45% in size).
Test [11] addresses Estrogen receptor (Homo sapiens) (UniProt P03372). Nature of the test: qHTS assay to identify small molecule agonists of the estrogen receptor alpha (ER-alpha) signaling pathway (AID 743075; calls by dose curve; also: potency is read from the fitted curve at half-maximal effect).
The target is the same in test [12]. Kind of test: qHTS assay to identify small molecule agonists of the estrogen receptor alpha (ER-alpha) signaling pathway using the BG1 cell line (AID 743079). Also: nearly all actives have a fitted effect of over 20% in size. Also: potency is read from the fitted curve at half-maximal effect.
A short description of test [13]: qHTS assay to identify small molecule antagonists of the estrogen receptor alpha (ER-alpha) signaling pathway using the BG1 cell line (AID 743080; calls by dose curve;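 also: BG1 cells stimulated with 17beta-estradiol alongside compound; series mostly up to about 70 µM; nearly all actives have a fitted effect of over 25% in size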). A digest of the protocol: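 Readout is ONE-Glo luminescence, taken 30 min at room temperature after reagent addition, preceded by a CellTiter-Fluor viability read; BG1-Luc-4E2 cells had received compound and 17beta-estradiol for 21.5 h at 37 C.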

Test [14] is described as follows: qHTS assay to identify small molecule antagonists of the estrogen receptor alpha (ER-alpha) signaling pathway using the BG1 cell line - cell viability counter screen (AID 743081).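 Also: compound given together with 17beta-estradiol as the ER stimulus; nearly all actives have a fitted effect of over 45% in size.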 Also: potency is read from the fitted curve at half-maximal effect.
In the next test the target is Aromatase (Homo sapiens) (UniProt P11511). Nature of the test: qHTS assay to identify aromatase inhibitors (AID 743083). Also: nearly all actives have a fitted effect of over 55% in size. Also: potency is read from the fitted curve at half-maximal effect.
Test [15] in a line: qHTS assay for identifying genotoxic compounds that show differential cytotoxicity against isogenic chicken DT40 cell lines with known DNA damage response pathways - Rad54/Ku70 mutant cell line (AID 743015). Also: nearly all actives have a fitted effect of over 60% in size. Also: potency is read from the fitted curve at half-maximal effect.
Test [16] has as its target Androgen receptor (Homo sapiens) (UniProt P10275). Nature of the test: qHTS assay to identify small molecule agonists of the androgen receptor (AR) signaling pathway (AID 743036; active = well fitted activation curve with a large enough effect in the signal ratio in the repeat runs, with a control signal flat, not every such curve was filed as active; inconclusive = weak or mixed curves, or effect the other way; inactive = no such curve, though single readings can be large or run the other way; the % refers to the signal ratio). A digest of the protocol: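 Fluorescence from a beta-lactamase FRET substrate served as read-out in AR-UAS-bla GripTite HEK293 cells. Cells were treated with DMSO-dissolved compounds for 16 h at 37C, then with LiveBLAzer B/G substrate for 2 h at room temperature.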

For test [17] the target is unchanged. Kind of test: qHTS assay to identify small molecule agonists of the androgen receptor (AR) signaling pathway using the MDA cell line (AID 743040; also: nearly all actives have a fitted effect of over 20% in size). A digest of the protocol: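 Agonist activity is measured as luciferase luminescence in human MDA-kb2 cells whose MMTV reporter responds to both AR and GR. Compounds in DMSO incubate 16 h at 37C, 0% CO2, and ONE-Glo is read after 30 min.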

Test [18] has the same target. Nature of the test: qHTS assay to identify small molecule antagonists of the androgen receptor (AR) signaling pathway using the MDA cell line (AID 743042; also: nearly all actives have a fitted effect of over 55% in size). A digest of the protocol:
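MDA-kb2 cells (human breast carcinoma, stably carrying an MMTV-luciferase reporter responsive to AR and GR) were plated at 3,000 cells/well and preincubated 5 hr at 37C, then given compound plus R1881 agonist for 16 h. ONE-Glo luminescence was read.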

The target is the same in test [19]. Kind of test: qHTS assay to identify small molecule antagonists of the androgen receptor (AR) signaling pathway (AID 743035; active = well fitted inhibition curve with a large enough effect in the signal ratio in the repeat runs, not every such curve was filed as active; inconclusive = weak or mixed curves, or effect the other way; inactive = no such curve, though single readings can be large or run the other way; the % refers to the signal ratio). A digest of the protocol: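 Antagonist mode: AR-bla HEK293 cells co-treated with test compounds and agonist R1881 for 16 h at 37C, 5% CO2. Beta-lactamase activity read as FRET fluorescence after 2 h room-temperature substrate loading.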

“And” between values parts separate entries of the source, which are not always exact repeats. Equal entries are not always repeated. More than one record can exist for a structure, and the calls need not agree. The source made the active and inactive calls. Unless noted, calls follow the shape of the dose curve; as a rule, active = well fitted curve in the direction sought with a large enough effect in the repeat runs; inconclusive = weak or mixed curves; inactive = no such curve, though single readings can be large; an effect the other way counts as inactive or inconclusive.

Sequence of Androgen receptor (Homo sapiens) (P10275 whole entry, looked up): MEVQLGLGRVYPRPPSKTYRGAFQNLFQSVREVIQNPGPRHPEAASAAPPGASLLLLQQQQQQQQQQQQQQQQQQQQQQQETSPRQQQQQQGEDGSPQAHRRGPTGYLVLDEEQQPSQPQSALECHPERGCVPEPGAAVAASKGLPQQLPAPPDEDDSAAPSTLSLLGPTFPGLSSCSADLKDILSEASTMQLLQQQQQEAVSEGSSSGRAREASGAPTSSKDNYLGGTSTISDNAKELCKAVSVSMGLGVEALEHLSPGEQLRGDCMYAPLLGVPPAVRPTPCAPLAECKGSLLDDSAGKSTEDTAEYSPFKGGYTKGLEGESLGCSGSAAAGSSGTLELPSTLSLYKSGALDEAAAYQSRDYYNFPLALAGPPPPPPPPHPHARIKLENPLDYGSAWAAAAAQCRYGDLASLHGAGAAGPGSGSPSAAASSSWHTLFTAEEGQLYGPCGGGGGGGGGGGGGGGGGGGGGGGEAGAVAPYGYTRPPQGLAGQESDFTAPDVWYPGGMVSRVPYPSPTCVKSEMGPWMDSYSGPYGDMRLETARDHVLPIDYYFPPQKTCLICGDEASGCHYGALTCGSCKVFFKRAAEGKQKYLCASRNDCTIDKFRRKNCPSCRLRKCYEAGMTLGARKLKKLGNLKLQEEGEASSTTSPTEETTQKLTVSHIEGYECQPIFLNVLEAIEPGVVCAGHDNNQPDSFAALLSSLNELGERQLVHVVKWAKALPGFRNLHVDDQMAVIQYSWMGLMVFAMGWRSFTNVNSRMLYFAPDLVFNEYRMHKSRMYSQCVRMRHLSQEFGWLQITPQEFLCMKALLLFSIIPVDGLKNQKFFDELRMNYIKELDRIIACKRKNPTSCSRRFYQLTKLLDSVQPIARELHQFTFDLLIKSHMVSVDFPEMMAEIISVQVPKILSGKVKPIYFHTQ
Sequence of Aromatase (Homo sapiens) (P11511 whole entry, looked up): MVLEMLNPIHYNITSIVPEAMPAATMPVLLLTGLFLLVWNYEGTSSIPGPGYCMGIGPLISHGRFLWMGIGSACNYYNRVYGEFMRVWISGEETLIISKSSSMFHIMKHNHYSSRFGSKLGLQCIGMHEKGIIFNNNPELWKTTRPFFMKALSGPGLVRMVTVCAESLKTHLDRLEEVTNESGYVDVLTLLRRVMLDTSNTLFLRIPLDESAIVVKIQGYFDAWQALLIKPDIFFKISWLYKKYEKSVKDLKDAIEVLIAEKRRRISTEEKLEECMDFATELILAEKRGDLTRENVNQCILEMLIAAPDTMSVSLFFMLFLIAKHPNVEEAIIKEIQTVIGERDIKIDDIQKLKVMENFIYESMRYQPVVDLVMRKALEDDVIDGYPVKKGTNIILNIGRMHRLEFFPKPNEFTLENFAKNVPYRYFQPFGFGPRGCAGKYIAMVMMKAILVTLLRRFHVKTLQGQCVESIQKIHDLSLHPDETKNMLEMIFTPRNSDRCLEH
Sequence of Estrogen receptor (Homo sapiens) (P03372 whole entry, looked up): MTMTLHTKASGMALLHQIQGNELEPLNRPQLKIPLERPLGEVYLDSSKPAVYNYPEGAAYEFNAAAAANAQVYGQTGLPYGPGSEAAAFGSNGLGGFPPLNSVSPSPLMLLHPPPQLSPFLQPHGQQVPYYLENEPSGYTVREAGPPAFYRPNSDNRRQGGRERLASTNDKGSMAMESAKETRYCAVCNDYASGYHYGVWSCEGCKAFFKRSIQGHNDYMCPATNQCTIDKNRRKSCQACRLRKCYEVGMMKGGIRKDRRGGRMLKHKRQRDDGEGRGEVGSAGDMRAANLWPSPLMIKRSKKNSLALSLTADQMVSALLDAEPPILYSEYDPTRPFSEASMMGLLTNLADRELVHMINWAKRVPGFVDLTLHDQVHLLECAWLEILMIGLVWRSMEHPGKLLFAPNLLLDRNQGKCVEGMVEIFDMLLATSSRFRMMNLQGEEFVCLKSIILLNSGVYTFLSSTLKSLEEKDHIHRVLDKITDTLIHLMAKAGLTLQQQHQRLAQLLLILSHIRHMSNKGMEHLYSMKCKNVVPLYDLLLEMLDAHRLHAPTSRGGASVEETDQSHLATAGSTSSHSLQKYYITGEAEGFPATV

Take `NC(=O)N/N=C/c1ccc([N+](=O)[O-])o1`: the Potency result in [1], in test [5], in test [6], in test [7], in test [9] and in test [11] was “inactive” each time. Besides, the Potency entry in [12] and in test [13] was “inactive” in each case. Further, the Potency result was “inactive and 30.6 µM (active)” in test [2]; “inactive and 43.3 µM (active)” in test [3]; “inactive and 54.5 µM (active)” in [14]; “inactive and 62.9 µM (active)” in the test with Aromatase (Homo sapiens). The result in [4], in test [8] and in test [10] was inactive.
For the compound `O=C1OC(c2ccc(O)cc2)(c2ccc(O)cc2)c2ccccc21`, the Potency result (in test [1]; in test [17]; in [5]; in [18]; in test [14]; with Aromatase (Homo sapiens)) was “inactive” each time. For the same compound, the Potency is 38.3 µM (active) in test [2], 17.1 µM (active) in [3] and 27.1 µM (active) in test [15]. The compound was classed as inactive in test [16] and in [10].
With `CCCCNC(=O)NS(=O)(=O)c1ccc(N)cc1`, the Potency result in test [1], in [2], in test [3], in test [15], in [5] and in [6] was “inactive” each time. In addition, the Potency entry (in test [7]; in test [14]; with Aromatase (Homo sapiens)) was “inactive” in each case. The compound was classed as inactive in [8] and in test [10].
As to `CN(C)C=O`, the Potency result in test [1], in [2], in test [3], in [5], in [6] and in test [7] was “inactive” in each case. The Potency result (in [9]; in test [11]; in [12]; in test [13]; in [14]; in the test with Aromatase (Homo sapiens)) was “inactive” throughout. The compound was called inactive in test [4], in [8] and in [10].
Take `NC(=O)N1c2ccccc2C=Cc2ccccc21`: the Potency entry in test [1], in test [5], in test [6], in [7], in [9] and in test [11] was “inactive” throughout. In addition, the Potency entry (in test [12]; in [13]; in test [14]; with Aromatase (Homo sapiens)) was “inactive” throughout. Further, the Potency result was “inactive and 30.6 µM (active)” in [2]; “inactive and 30.6 µM (active)” in test [3]. Moreover, the outcome in test [4], in test [8] and in test [10] was inactive.
In the case of `C#C[C@]1(O)CC[C@H]2[C@@H]3CCC4=CC(=O)CC[C@@H]4[C@H]3CC[C@@]21CC`, the Potency entry (in [1]; in test [5]; in test [6]; in test [13]; in test [14]; with Aromatase (Homo sapiens)) was “inactive” throughout. The Potency result was “inactive and 24.3 µM (active)” in [2]; “inactive and 27.3 µM (active)” in test [3]; “inactive and 19.3 µM (active) and 54.5 µM (active)” in test [15]; 27.3 µM (active) in test [7]; 422 nM (active) and 38.6 nM (active) and 386 nM (active) in test [12]. In addition, the compound was classed as inactive in [8] and in test [10].
With `CC(C)(C)NCC(O)c1ccc(O)c(CO)c1` (configuration not stated), the Potency result in [1], in [2], in test [3], in test [15], in test [5] and in test [6] was “inactive” each time. For the same compound, the Potency entry in test [7], in test [9], in test [11], in test [12], in test [13] and in test [14] was “inactive” throughout. The Potency result with Aromatase (Homo sapiens) is “inactive”. Moreover, the outcome in test [8] and in [10] was inactive.
On to `Nc1cccc(N)c1`, for which the Potency result in test [1], in test [2], in [5], in test [6], in test [7] and in test [14] was “inactive” each time. Moreover, the Potency entry with Aromatase (Homo sapiens) is “inactive”. Besides, the Potency in test [3] is 17.2 µM (active) and inactive. For the same compound, the outcome in test [4], in [8] and in test [10] was inactive.
As to `Nc1ccc(N=Nc2ccccc2)c(N)n1`, the Potency result (in test [1]; in test [5]; with Aromatase (Homo sapiens)) was “inactive” in each case. The Potency is 4.22 µM (active) and 61.1 µM (active) in test [2]; 4.22 µM (active) in test [3]; 7.5 µM (active) in [15]; 21.1 µM (active) and 34.6 µM (active) in test [6]; 49.2 µM [inhibitor] (active) in test [9]; 13.4 µM [inconclusive] (active) and inactive in test [11]. In addition, the Potency in test [12] was 2.11 µM (active) and 2.45 µM (active) and 2.17 µM (active); in test [14] it was 23.7 µM (active) and 54.8 µM (active). In [10], the compound was called inactive.
On to `CCCCC/C(C=O)=C\c1ccccc1`, for which the Potency entry in [1], in test [2], in test [3], in test [15], in test [5] and in [7] was “inactive” in each case. The Potency result (in test [14]; with Aromatase (Homo sapiens)) was “inactive” each time. Moreover, the Potency result in test [6] is “inactive and 61.2 µM (active)”. Moreover, the outcome in [8] and in [10] was inactive.
Take `CC(C)CC(C)CC(O)CC(C)C` (configuration not stated): the Potency result in test [1], in test [2], in [3], in test [5], in test [6] and in test [7] was “inactive” throughout. The Potency entry (in test [14]; with Aromatase (Homo sapiens)) was “inactive” each time. Besides, the result in [4], in [8] and in test [10] was inactive.
For `O=C(OCc1ccccc1)c1ccccc1`, the Potency result in test [1], in [2], in test [3], in [15], in [5] and in test [6] was “inactive” each time. Besides, the Potency entry (in test [7]; in test [14]; with Aromatase (Homo sapiens)) was “inactive” in each case. Moreover, the result in test [8] and in [10] was inactive.
Consider `OC[C@@H](O)[C@@H](O)[C@H](O)[C@H](O)CO`, for which the Potency result in test [1], in test [2], in test [3], in test [15], in test [5] and in [6] was “inactive” throughout. Besides, the Potency entry in test [7], in [9], in test [11], in [12], in test [13] and in test [14] was “inactive” in each case. Besides, the Potency entry with Aromatase (Homo sapiens) was “inactive”. Besides, the result in test [8] and in test [10] was inactive.
Consider `COc1cc(O)c(C(=O)c2ccccc2)cc1S(=O)(=O)O`, for which the Potency entry in test [1], in test [2], in test [3], in [19], in test [5] and in [18] was “inactive” in each case. The Potency result in [6], in [7], in test [9], in test [11], in test [12] and in [13] was “inactive” throughout. Moreover, the Potency entry (in test [14]; with Aromatase (Homo sapiens)) was “inactive” throughout. The compound was called inactive in test [4], in test [16], in [8] and in [10].
Take `CCCCOCCOCCOC(C)=O`: the Potency entry in test [1], in [2], in test [3], in test [15], in [5] and in [6] was “inactive” throughout. Also, the Potency entry in test [7], in test [9], in test [11], in [12], in test [13] and in test [14] was “inactive” in each case. For the same compound, in the test with Aromatase (Homo sapiens), the Potency result is “inactive”. Also, the compound was classed as inactive in test [8] and in test [10].
Consider `O=c1c(-c2ccc(O)cc2)coc2cc(O)cc(O)c12`, for which the Potency result (in test [1]; in test [17]; in [5]; in test [18]; in test [14]; with Aromatase (Homo sapiens)) was “inactive” in each case. The Potency is 11.9 µM (active) and 30.6 µM (active) in test [2]; 21.1 µM (active) and 53.5 µM (active) and 48.6 µM (active) in test [3]; 21.1 µM (active) and 47.7 µM (active) in test [6]; 11.9 µM (active) and 47.7 µM (active) and 21.7 µM (active) in test [7]. The compound was called inactive in test [4], in test [8] and in [10].
